activation, Potency and viability data for 24 compounds are collected here from PubChem BioAssay (NCATS).

Test [1] addresses Cellular tumor antigen p53 (Homo sapiens) (UniProt P04637). The experiment in a line: Primary qHTS for small molecule compounds that upregulate eGFP-tagged delta133p53alpha (in N-terminal) cells. (AID 2060322). Also: nearly all actives have a fitted effect of over 75% in size.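 As to activation: series mostly up to about 56 µM; 0% = DMSO vehicle and 100% = reference activator.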 The conditions noted are these: NCI-H358 eGFP-delta133p53alpha fluorescence, 24 h; activation: hits give high values. An outline of the steps: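 NCI-H358 cells pre-induced 24 h with 10 ng/ml doxycycline to express N-terminal eGFP-delta133p53alpha, then dosed 24 h at 37C without doxycycline; fixed, Hoechst-stained, GFP intensity by laser scanning cytometry, normalized to DMSO (0%) and 57.5 uM 5-azacytidine (100%).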
(In general: Quantitative high-throughput screening tests each substance at several concentrations.)

For test [2], the target named is Aldehyde dehydrogenase, mitochondrial (Homo sapiens) (UniProt P05091). The experiment in a line: qHTS for Inhibitors of the Aldehyde Dehydrogenase Family (ALDH2) Primary screen (AID 2061308). Also: nearly all actives have a fitted effect of over 55% in size.
For test [3], the target named is Retinaldehyde dehydrogenase 3 (Homo sapiens) (UniProt P47895). The experiment in a line: qHTS for Inhibitors of the Aldehyde Dehydrogenase Family (ALDH1A3) Confirmatory screens (AID 2061311). Also: nearly all actives have a fitted effect of over 60% in size.
The target is the same in test [4]. As to the kind of experiment: qHTS for Inhibitors of the Aldehyde Dehydrogenase Family (ALDH1A3) Validation screen (AID 2061312). Also: nearly all actives have a fitted effect of over 45% in size.
Test [5] is described as follows: BET inhibitor-based combinations targeting novel dependencies in MECOM-rearranged (r) AML: SET-2 cell line (AID 2202231). Also: nearly all actives have a fitted effect of over 35% in size.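 As to viability: plate controls were DMSO treated cells for no effect and wells without cells for full effect.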 The conditions noted are these: SET-2 AML cells viability, CellTiter-Glo luminescence, 48 h; viability: hits give low values, concentration not given here. In a few lines:
(§1)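 Each compound was tested at eleven concentrations on cells seeded at 500/well. After two days' incubation, ATP-based luminescence reported viability; responses relative to DMSO and blank wells yielded AUC and cell-line-centred Z-AUC.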

Test [6] is described as follows: BET inhibitor-based combinations targeting novel dependencies in MECOM-rearranged (r) AML: AML-191 cell line (AID 2202236; also: nearly all actives have a fitted effect of over 35% in size). In a few lines:
as §1

Test [7] concerns the target Retinal dehydrogenase 2 (Homo sapiens) (UniProt O94788). As to the kind of experiment: qHTS for Inhibitors of the Aldehyde Dehydrogenase Family (ALDH1A2) Confirmation screens (AID 2061314). Also: nearly all actives have a fitted effect of over 65% in size.
Test [8] addresses Retinaldehyde dehydrogenase 3 (Homo sapiens) (UniProt P47895). As to the kind of experiment: qHTS for Inhibitors of the Aldehyde Dehydrogenase Family (ALDH1A3) Primary screen (AID 2061315).
Test [9] has as its target Aldehyde dehydrogenase 1A1 (Homo sapiens) (UniProt P00352). The experiment in a line: qHTS for Inhibitors of the Aldehyde Dehydrogenase Family (ALDH1A1) Confirmatory screens (AID 2061316). Also: nearly all actives have a fitted effect of over 65% in size.
Test [10] is described as follows: BET inhibitor-based combinations targeting novel dependencies in MECOM-rearranged (r) AML: OCI-AML3 cell line (AID 2202232). Also: nearly all actives have a fitted effect of over 35% in size. The conditions noted are these: Potency: OCI-AML3 viability. An outline of the steps: as §1
The nature of test [11]: BET inhibitor-based combinations targeting novel dependencies in MECOM-rearranged (r) AML: MV-4-11 cell line (AID 2202233). Also: nearly all actives have a fitted effect of over 45% in size. An outline of the steps:
(§2)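 First, 500 cells per well were seeded; next, drugs were pinned as 11-point doses; then plates sat 48 hr in the incubator; finally CellTiter-Glo was added and luminescence read, with AUC and Z-AUC computed.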

Test [12] can be described thus: BET inhibitor-based combinations targeting novel dependencies in MECOM-rearranged (r) AML: HNT-34 cell line (AID 2202234). Also: nearly all actives have a fitted effect of over 35% in size. An outline of the steps:
as §2

A short description of test [13]: BET inhibitor-based combinations targeting novel dependencies in MECOM-rearranged (r) AML: UCSD-AML1 cell line (AID 2202235). Also: nearly all actives have a fitted effect of over 40% in size. In a few lines:
as §2

Test [14] can be described thus: BET inhibitor-based combinations targeting novel dependencies in MECOM-rearranged (r) AML: AML-194 cell line (AID 2202237; also: nearly all actives have a fitted effect of over 40% in size). An outline of the steps:
as §1

Where “and” joins values, the source holds several entries; their conditions need not be identical. Equal values may be shown once. Records with an inconclusive call do not appear. Unmarked numbers belong to inactive results. Calls of active or inactive are those of the source. Calls follow the shape of the dose curve; as a rule, active = well fitted curve in the direction sought with a large enough effect; inconclusive = small, poorly fitted or top-dose-only effect, or another doubt; inactive = no such curve, though single readings can be large; an effect the other way counts as inactive or inconclusive.
Potency is read from the fitted curve at half-maximal effect.

Sequence of Cellular tumor antigen p53 (Homo sapiens) (P04637 whole entry, looked up): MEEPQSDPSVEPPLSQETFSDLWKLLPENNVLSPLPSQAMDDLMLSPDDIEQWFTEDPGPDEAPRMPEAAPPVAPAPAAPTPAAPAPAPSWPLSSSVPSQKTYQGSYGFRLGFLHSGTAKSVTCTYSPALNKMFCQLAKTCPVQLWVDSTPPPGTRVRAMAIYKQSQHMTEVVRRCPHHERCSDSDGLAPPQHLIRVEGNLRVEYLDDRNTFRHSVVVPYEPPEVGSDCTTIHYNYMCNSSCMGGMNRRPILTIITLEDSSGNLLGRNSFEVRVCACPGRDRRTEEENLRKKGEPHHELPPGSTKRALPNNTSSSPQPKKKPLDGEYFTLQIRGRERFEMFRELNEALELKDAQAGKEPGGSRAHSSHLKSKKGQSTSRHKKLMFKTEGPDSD

For `COC(=O)C1=COC(O[C@@H]2O[C@H](CO)[C@@H](O)[C@H](O)[C@H]2O)/C(=C\COC(=O)/C=C/c2ccccc2)C1CC(=O)OCCc1ccc(O)cc1` (some centres not stated), the activation in test [1] was -0.763%. The Potency entry in test [2] is “inactive”.
For the compound `CC(C)(O)C1OC1C1=CC(=O)C2(C)OC2C1O` (configuration not stated), the activation in test [1] was 1.79%. For the same compound, the Potency result in test [2] was “inactive”.
The like results for `COc1cc(C2Oc3c(OC)cc(/C=C/C(=O)OC[C@H]4O[C@@H](OC(C)(C)C(=O)O)[C@H](O)[C@@H](O)[C@@H]4O)cc3C2CO)ccc1O` (some centres not stated) were, in that order, -9.16% and “inactive”.
The viability is a read-out of living cells in per cent, often relative to untreated cells. Consider `Cc1nn(C)c2c1C(c1ccc(C(F)(F)F)cc1)C(C#N)=C(N)O2` (configuration not stated), for which the activation in [1] was -5.25% and 36.9%. For the same compound, the Potency result in test [2], in test [3] and in [6] was “inactive” throughout. In addition, the Potency in [4] is 6.31 µM (active). Moreover, the viability in [5] is 87.6%.
Take `CN(C)CCCCCCNC(=O)c1cccc(-c2cc(O)c3ncccc3c2)c1`: the activation in test [1] was 0.333%. The Potency result in test [2] and in [7] was “inactive” throughout. Further, the Potency in test [3] was 8.96 µM (active).
For `COc1cc(C[C@H]2COC(=O)[C@@H]2Cc2ccc(O)c(OC)c2)ccc1O`, the activation in test [1] is -18.8%. Besides, in [2], the Potency entry is “inactive”.
Consider `C=C1C(=O)O[C@@H]2C3C(=C(C)[C@@H](O)[C@@H](OC(=O)/C(=C/C)COC(C)=O)[C@@H]12)C(=O)[C@H]1O[C@@]31C` (some centres not stated), for which the Potency in test [1] is 2.08 µM (active); in test [7], 0.98 µM (active). The Potency entry in test [2], in test [3], in test [8] and in test [9] was “inactive” in each case.
For the compound `CO/N=C(/C(=O)N[C@@H]1C(=O)N2C(C(=O)O)=C(CSC(=O)c3ccco3)CS[C@H]12)c1csc(N)n1`, in test [1], the activation is -18.6% and -3.67%. The Potency in [2] was 17.8 µM (active); in [3], 7.12 µM (active); in test [7], 28.3 µM (active); in test [9], 5.65 µM (active). Besides, the Potency entry in test [8] was “inactive”.
With `FC(F)(F)c1nnc2c(Sc3ccccc3)nc3ccc(Cl)cc3n12`, the activation in [1] was 29.1%. The Potency result in test [2], in test [4] and in [8] was “inactive” each time.
On to `CC1(C)CC=C(C#Cc2ccccc2)c2cc(/C=C/c3ccc(C(=O)O)cc3)ccc21`, for which, in test [1], the activation was -5.73%. Further, the Potency entry in [2], in test [4] and in test [8] was “inactive” throughout.
For the compound `CC(=O)c1c(O)cc2cccc3c2c1CC(C)(O)O3` (configuration not stated), in test [1], the activation is 6.11%. Besides, the Potency result in [2] and in test [8] was “inactive” throughout. Further, in [3], the Potency is 12.7 µM (active).
With `Cc1nnc(-c2ccc3occ(-c4ccc(S(C)=O)cc4)c3c2)o1` (configuration not stated), the activation in test [1] was -20.5%. For the same compound, the Potency entry in [2] and in [9] was “inactive” in each case. For the same compound, the Potency in [3] is 0.631 µM (active).
For `Cc1nnc(-c2ccc(-c3ccc(C(=O)Nc4ccc(O)c(N5CCN(C)CC5)c4)cc3)c(C)c2)o1`, the activation in test [1] was -0.477%. Moreover, the Potency entry in [2] and in [4] was “inactive” each time.
Turning to `CC1(C)Oc2ncnc(N)c2N=C1c1ccc(C23CCC(CC(=O)O)(CC2)CC3)cc1`, in test [1], the activation was -11.9%. For the same compound, the Potency entry in [2], in [4] and in test [8] was “inactive” each time.
With `Cc1ccc(-c2cn3c4c(sc3n2)CCCC4)cc1`, the activation in test [1] was 11%. In test [2], the Potency entry is “inactive”. In test [4], the Potency was 25.1 µM (active).
In the same order, the values of `O=C(Nc1cc2cc[nH]c2cn1)c1ccccc1` are -10%, “inactive” and 39.8 µM (active).
For the compound `CN1CCC(c2c[nH]c3ccc(NC(=O)c4ccc(F)cc4)cc23)CC1`, the activation in test [1] was -11%. Further, the Potency result in test [2], in test [4] and in test [8] was “inactive” throughout.
On to `COc1cncc(C#Cc2ccccn2)c1`, for which the activation in test [1] was 1.43%. For the same compound, the Potency entry in test [2] is “inactive”. Besides, the Potency in [4] is 22.4 µM (active).
As to `CC1=CC2=C(C)C(=O)C(C)(O)C(O)C2CO1` (configuration not stated), the activation in test [1] was -5.34%. Further, the Potency result in test [2] and in [9] was “inactive” in each case. In addition, the Potency in [3] is 22.5 µM (active).
Turning to `CCC(=O)N1CCc2cc(OC)c(O)cc2C1`, in test [1], the activation is -7.64%. The Potency result in test [2] was “inactive”. Further, the Potency in test [4] is 22.4 µM (active).
Take `COc1ccc(S(=O)(=O)Nc2cccnc2Nc2ccc(O)cc2)cc1`: the activation in test [1] was -22.5% and 22.4%. The Potency entry in [2] is “inactive”. Besides, the Potency in test [3] was 10.1 µM (active); in test [8], 7.94 µM (active); in test [9] it was 6.34 µM (active); in test [5] it was 1.32 µM (active); in test [10] it was 0.662 µM (active); in [11] it was 0.742 µM (active). For the same compound, the Potency is 0.59 µM (active) in [12], 0.468 µM (active) in test [13], 0.468 µM (active) in test [6] and 0.662 µM (active) in test [14].
Take `OC1(c2ccc(Cl)c(C(F)(F)F)c2)CCN(CCCC(c2ccc(F)cc2)c2ccc(F)cc2)CC1`: the activation in test [1] is 13%. Besides, the Potency result in test [2], in test [4] and in [8] was “inactive” throughout.
Regarding `O=c1[nH]c(=O)n([C@H]2CCCO2)cc1F`, the activation in test [1] was -9.6% and 3.34%. Moreover, the Potency entry in test [2], in test [4] and in [8] was “inactive” each time.
In the case of `O=C1CC2(CCCC2)[C@H](O)C(=O)N1CCCCN1CCN(c2ncccn2)CC1`, in [1], the activation is 4.77%. Besides, the Potency entry in [2], in [4] and in test [8] was “inactive” in each case.
